Screening results: PubChem, National Center for Advancing Translational Sciences (NCATS)
The list is not random: actives were taken first. Their share in the collection is about 10%.
GPT2 inhibitor: Primary qHTS assay for inhibitors of Glutamate pyruvate transaminase 2 (GPT2); Alanine aminotransferase 2 (Homo sapiens), Q8TD30; Recombinant GPT2, coupled pyruvate oxidase/HRP Amplex Red fluorescence; Potency, µM (doses to about 57.7 µM), most hits filed as inhibitors; hit rate 0.25% among 100,000; also: nearly all actives have a fitted effect of over 60% in size
Target sequence (Q8TD30 whole entry, looked up): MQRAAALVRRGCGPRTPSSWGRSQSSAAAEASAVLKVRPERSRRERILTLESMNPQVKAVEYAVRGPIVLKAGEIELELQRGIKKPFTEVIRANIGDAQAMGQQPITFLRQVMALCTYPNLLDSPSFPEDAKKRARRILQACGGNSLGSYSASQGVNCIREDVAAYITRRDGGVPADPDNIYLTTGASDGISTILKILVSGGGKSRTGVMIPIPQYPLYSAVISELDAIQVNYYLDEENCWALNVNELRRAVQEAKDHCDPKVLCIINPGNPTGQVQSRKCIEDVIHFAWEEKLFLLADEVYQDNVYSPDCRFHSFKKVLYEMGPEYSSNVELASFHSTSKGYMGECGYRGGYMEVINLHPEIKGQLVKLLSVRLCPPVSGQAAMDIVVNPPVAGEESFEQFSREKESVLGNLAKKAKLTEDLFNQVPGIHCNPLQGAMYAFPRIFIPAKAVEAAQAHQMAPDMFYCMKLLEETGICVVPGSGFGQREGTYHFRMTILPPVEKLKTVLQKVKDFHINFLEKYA
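Inhibition is scored from Amplex Red fluorescence generated when pyruvate oxidase and HRP act on pyruvate released by GPT2. Reactions contain 10ng/uL enzyme, 250uM a-KG and 2mM L-alanine and run 30 min at room temperature.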
HEK293 tox: Cytotoxic Profiling in HEK 293 Cell Line of Diverse Libraries Using Quantitative High-Throughput Screening. HEK 293 viability, ATP luminescence (CellTiter-Glo), 48-72 h. Potency, µM (doses to about 115 µM), hits mostly inhibitors. hit rate 6.6% among 94,000. AID 1345083, 2018; also: nearly all actives have a fitted effect of over 60% in size
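Luminescence from cellular ATP, measured with CellTiter-Glo, indicates HEK 293 viability. Cells plated at 250 cells/well are treated with compound for 48 or 72 hr at 37 degree Celsius before reagent addition.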
Luciferase inh: Firefly luciferase inhibition profiling of diverse chemical library using quantitative high-throughput screening. Luciferin 4-monooxygenase (Photinus pyralis), P08659. purified P. pyralis luciferase, luminescence, biochemical. Potency, µM (highest dose often 115 µM), usual class: inhibitors. hit rate 2.5% among 76,000; also: nearly all actives have a fitted effect of over 65% in size
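Purified P. pyralis luciferase (10nM final) in 50mM Tris acetate pH 7.5, 10mM Mg acetate, 0.01% Tween-20, 0.05% BSA with 10uM D-luciferin and 10uM ATP. Compounds titrated qHTS. Luminescence imaged on CCD.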
NIH3T3 tox: Cytotoxic Profiling in NIH 3T3 Cell Line of Diverse Libraries Using Quantitative High-Throughput Screening | NIH 3T3 viability, CellTiter-Glo ATP luminescence, 48-72 h | Potency, µM (doses to about 96.7 µM), hits mostly inhibitors | hit rate 4.3% among 94,000 | AID 1345082, 2018; also: nearly all actives have a fitted effect of over 55% in size
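Cytotoxicity was measured by CellTiter-Glo ATP luminescence after 48 or 72 h compound exposure at 37 °C. Mouse NIH 3T3 fibroblasts were seeded at 400 cells/well and dosed by 23 nL pin transfer.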
hNpr1 antagonist: Natriuretic polypeptide receptor (hNpr1) antagonism - Primary qHTS; HEK293 hNpr1 GloSensor cGMP, ANP-stimulated luminescence; hit rate 1.6% among 76,000; Potency, µM (doses to about 46.3 µM), hits mostly inhibitors; Atrial natriuretic peptide receptor 1 (Homo sapiens), P16066; calls by dose curve; also: nearly all actives have a fitted effect of over 60% in size
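HEK293 cells stably expressing human Npr1 and cGMP GloSensor pGS-40F, loaded 2 h with 2% GloSensor reagent, given compound 30 min at room temperature. Luminescence read before and 20 min after 0.1 nM hNppA.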
Of the large screens only hits and unclear results are named; the others gave an inactive call. Unless noted, calls follow the shape of the dose curve; as a rule, active = well fitted curve in the direction sought with a large enough effect; inconclusive = small, poorly fitted or top-dose-only effect, or another doubt; inactive = no such curve, though single readings can be large; an effect the other way counts as inactive or inconclusive.

CC(C)=CCC1(CO)CCCN(Cc2[nH]c3ccc(F)cc3c2C)C1 (centres undefined)	HEK293 tox 20µM, NIH3T3 tox 22.4µM
O=C(c1ccc(C(F)(F)F)cc1)N1CCC2(C1)C(=NC1CCCCC1)NC(=O)N2c1cc(F)cc(F)c1 (centres undefined)	NIH3T3 tox 25µM (no result: Luciferase inh, hNpr1 antagonist)
CNC(=O)[C@@H](C1CC1)N1CCC[C@H]1C(=O)N1CCOCC1	none
COc1ccc(C2Cn3nnc(C(=O)N4CCN(C(=O)c5cc(F)ccc5Cl)CC4)c3CO2)cc1 (centres undefined)	HEK293 tox inconclusive, NIH3T3 tox inconclusive, hNpr1 antagonist 13µM
CC1=C[C@@H](CNC(=O)c2cnccn2)[C@H](C(C)C)C[C@H]1CC(=O)O	none
OCc1ccc(-c2cc(-c3ccncc3)c3cncn3c2)cc1	HEK293 tox inconclusive, NIH3T3 tox 40µM
Cc1ccccc1CNC[C@H]1O[C@H](Cc2cc(CN(C)Cc3ccccc3)on2)CC[C@@H]1O	HEK293 tox inconclusive, NIH3T3 tox inconclusive
Cc1noc(-c2ccc3c(c2)OCO3)c1C(=O)N1CCC(Cc2ccc(F)cc2)CC1	HEK293 tox 28.2µM, NIH3T3 tox 35.5µM, hNpr1 antagonist inconclusive
COc1ccc(C(=O)N2CCCN(c3nccc(Nc4ccc(C)cc4)n3)C2)cc1	HEK293 tox 11µM, NIH3T3 tox inconclusive (no result: Luciferase inh, hNpr1 antagonist)
CN1CC[C@H](c2nnc(-c3ccc(Cl)cc3)o2)C1	none
C[C@H]1[C@@H]2[C@H]3OC(=O)[C@@H](C)[C@@H]3CC[C@@]2(C)CC[C@@H]1NC(=O)c1ccc(C#N)cc1	HEK293 tox inconclusive, NIH3T3 tox 89µM
NC1CCc2nn(CC(=O)N(Cc3cccs3)C3CCCC3)c(=O)n2CC1 (centres undefined)	none
Cc1noc2c(-c3cccnc3NCCN(C)C)cc(-c3ccccc3)nc12	HEK293 tox 89µM, NIH3T3 tox 45µM
O=C1OC[C@@H]2CCN(Cc3ccccc3Cl)Cc3ccc(F)cc3N12	HEK293 tox 71µM
Cn1c(=O)[nH]cc(CC(=O)N2C[C@@H](C(=O)O)[C@H](c3ccncc3)C2)c1=O	HEK293 tox inconclusive
O=C(NCCCN1CCOCC1)c1cccc2c1CCN2C(=O)Nc1ccc(F)cc1	Luciferase inh 25µM
O=C(CN1C(=O)COc2ccc(C(=O)COc3ccccc3F)cc21)NC1CCCCC1	none
O=C1Nc2ccccc2C12CCN(Cc1cccc3ccccc13)C2 (centres undefined)	HEK293 tox 79µM, NIH3T3 tox 79µM (no result: Luciferase inh, hNpr1 antagonist)
Cc1noc2c(-c3cccnc3NCC3CCOCC3)cc(-c3ccccc3)nc12	HEK293 tox inconclusive, NIH3T3 tox inconclusive
Cc1nc2c(c(-c3ccc(O)cc3)n1)CN(Cc1ccc(C(F)(F)F)cc1)CC2	HEK293 tox inconclusive
Cc1noc(C)c1-c1cc2cc(CN(C)C)oc2c(N2CCN(c3ccccn3)CC2)n1	HEK293 tox 44.7µM, NIH3T3 tox 35.5µM
O=C1CC2(CCN(C(=O)c3ccc(Cl)cc3)CC2)Oc2cc(Cl)ccc21	HEK293 tox inconclusive, NIH3T3 tox inconclusive (no result: Luciferase inh, hNpr1 antagonist)
Cc1ccc(C)c(-c2cc3c(=O)n(CCNC(=O)c4ccc(C#N)cc4)ccn3n2)c1	HEK293 tox 12.6µM, NIH3T3 tox inconclusive
COCCN1C(=O)[C@H]2CN(Cc3scnc3C)C[C@H]2C1=O	none
Cc1nc(CN2Cc3nc(-c4cc5ccccc5o4)ccc3OCC2=O)cs1	HEK293 tox 63µM, Luciferase inh inconclusive, NIH3T3 tox inconclusive, hNpr1 antagonist inconclusive
O=C(Cn1cccc1-c1nc(-c2ccccc2)no1)NCCCc1ccccc1	HEK293 tox 44.7µM
COc1ccc(Nc2ccc3nnc(-c4ccccn4)n3n2)cc1	HEK293 tox 70.8µM, NIH3T3 tox inconclusive
COc1cccc(CNC(=O)c2ccc(-c3ccc(N4CCSCC4)nc3)cc2)c1	HEK293 tox inconclusive, Luciferase inh inconclusive, hNpr1 antagonist inconclusive
COc1ccc(CN2Cc3[nH]cnc3C[C@H]2c2nc(-c3ccccn3)no2)cc1	HEK293 tox inconclusive, Luciferase inh 35.5µM, NIH3T3 tox inconclusive
O=C(NC[C@H]1O[C@@H]2C[C@@H](CC(=O)N3CCOCC3)O[C@@H]2[C@@H]1O)NC1CCC1	none
O=C(NCc1cccc(Cl)c1)C1CCCN(c2ccnc3ccnn23)C1 (centres undefined)	HEK293 tox inconclusive, NIH3T3 tox inconclusive (no result: Luciferase inh, hNpr1 antagonist)
CN(CCc1ccncc1)C(=O)CCc1ccnc(N2CCOCC2)c1	none
COc1ccc2nc([C@H]3CCN(Cc4cccc(C#N)c4)C3)[nH]c2c1	HEK293 tox 39.8µM, NIH3T3 tox 31.6µM
O=C1NCCOCCN(C(=O)Nc2ccc3c(c2)OCCO3)[C@@H]2CCCC[C@H]12	Luciferase inh 15.8µM
Cc1ccnc(N2CCN(C3CCC4(CCNCC4)CC3)CC2)c1	HEK293 tox 45µM, NIH3T3 tox inconclusive
CN(Cc1ccccc1)C(=O)[C@@H]1Cc2nc[nH]c2CN1C(=O)CC(C)(C)CC(=O)O	none
CNC(=O)[C@@H]1CN(C(=O)CCn2nc(C)cc2C)C[C@H]1c1n[nH]c(C)n1	none
CCOc1ccccc1C(=O)N1CCN(C(=O)c2nnn3c2COC(c2ccc(Cl)cc2)C3)CC1 (centres undefined)	HEK293 tox 32µM, NIH3T3 tox inconclusive, hNpr1 antagonist inconclusive
COc1ccc(C(=O)N2CCC3(CC2)NCCc2c3[nH]c3ccccc23)cc1	HEK293 tox 79µM
CCCc1ccc2oc(C(=O)N(C)Cc3snnc3C)c(C)c2c1	HEK293 tox 40µM, Luciferase inh inconclusive, NIH3T3 tox inconclusive
O=[S+]([O-])(c1ccccc1)N1CCNc2cnc(Nc3cccc(F)c3)nc2C1	HEK293 tox 89µM, NIH3T3 tox inconclusive, hNpr1 antagonist inconclusive
COc1cccc(-c2cc3c(=O)n(CCNC(=O)C(C)Oc4ccccc4)ccn3n2)c1 (centres undefined)	HEK293 tox 45µM, Luciferase inh inconclusive, NIH3T3 tox inconclusive, hNpr1 antagonist inconclusive
C=CCOCC(O)CN1CCC(=O)N(C2CCCC2)Cc2c1ccc(OC)c2OCC=C (centres undefined)	HEK293 tox inconclusive (no result: GPT2 inhibitor, Luciferase inh, hNpr1 antagonist)
CC(=O)NCCNC(=O)[C@@H]1Cc2cn(Cc3cc(C)on3)c3cccc(c23)[C@H](CC(C)C)N1	HEK293 tox inconclusive
Cc1ccc2nc([C@H]3CCN(C4CCC4)C3)[nH]c2c1	HEK293 tox inconclusive, Luciferase inh inconclusive, NIH3T3 tox inconclusive, hNpr1 antagonist inconclusive
Cc1ccsc1CN1CCOc2cc([S+](=O)([O-])Nc3ccccc3)ccc2C1	HEK293 tox 63.1µM, NIH3T3 tox 44.7µM, hNpr1 antagonist inconclusive
COc1ccccc1-c1cccc(C(=O)N2CCC[C@H]2C(=O)NCc2cccs2)c1	HEK293 tox 79.4µM (no result: Luciferase inh, hNpr1 antagonist)
